Assay results: PubChem BioAssay
The source made the active and inactive calls.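 The calls were made as follows, unless noted: active = inhibition at or above 50% at 10 µM; inactive = inhibition below 50%.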

Columns and labels:
[1] = inhibitors of TNFa-induced NFkB p65 translocation, primary screen, imaging, HUVEC, MLSMR starter and 10KST1 sets (AID 438;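 active = inhibition above 20% together with a positive visual image hit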;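 also: compound added about 3h40 before a 20 min TNFalpha stimulation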;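 as to inhibition: signal is the nuclear over cytoplasmic p65 intensity ratio per well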); conditions: HUVEC TNFa-induced p65 nuclear translocation; cell count: measured here: nuclei count (cytotoxicity indicator), at 2.08 µM; inhibition: at 2 µM, stronger effect = higher value, 0% TNFa-plus-vehicle, 100% no-TNFa wells
[2] = inhibitors of mutant huntingtin aggregation, primary screen, imaging, exon1htt(103Q)mCFP cells, high-content imaging (AID 483;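 active = visual image review flags a hit and inhibition of aggregation exceeds 20%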;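 also: compound exposure lasted 3 days before fixation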;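 as to nuclei count: percent of the per-plate median nuclei count of sample wells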); conditions: exon1htt(103Q)mCFP cell line, aggregate imaging, at 2 µM; inhibition of aggregation: stronger effect = higher value; nuclei count: measured here: cell count, toxicity
[3] = inhibitors of E-selectin induction by TNFa, primary screen, imaging, HUVEC, immunofluorescence, MLSMR starter and 10KST1 sets (AID 487;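 active = visually confirmed hit in the image check and inhibition above 20%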;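 as to inhibition: signal is fraction of cell area covered by stained E-selectin grains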;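 as to nuclei count: 100% = median nuclei count of all wells on the same plate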); conditions: HUVEC TNFalpha-induced E-selectin immunofluorescence imaging, at 2 µM; inhibition: stronger effect = higher value; nuclei count: measured here: cell number, toxicity
[4] = target: Voltage-gated potassium channel subunit beta-2 (Rattus norvegicus) (UniProt P62483); assay: KvBeta enzyme negative modulators, primary screen, biochemical, NADPH fluorescence (AID 622;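 active = fluorescence slope higher than the sample average by over 3 SD, cut at about -0.22 in these data, passing the limit was not always enough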;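 also: slope of raw intensity against log time taken from 70 to 1610 s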); conditions: recombinant KvBeta, 4-cyanobenzaldehyde reduction, at 10 µM, stronger effect = higher value
Chain of Voltage-gated potassium channel subunit beta-2 (Rattus norvegicus) (P62483 whole entry, looked up): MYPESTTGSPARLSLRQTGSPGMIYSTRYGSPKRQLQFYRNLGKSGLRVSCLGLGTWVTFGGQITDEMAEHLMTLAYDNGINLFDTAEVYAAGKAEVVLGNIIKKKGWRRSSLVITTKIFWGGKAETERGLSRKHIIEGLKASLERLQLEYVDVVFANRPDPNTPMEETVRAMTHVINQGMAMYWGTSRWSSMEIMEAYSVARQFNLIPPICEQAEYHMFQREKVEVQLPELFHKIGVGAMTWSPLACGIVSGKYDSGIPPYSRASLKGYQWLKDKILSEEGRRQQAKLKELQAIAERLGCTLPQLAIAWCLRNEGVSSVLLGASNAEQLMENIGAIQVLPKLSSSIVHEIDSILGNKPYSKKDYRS

[5] = target: Voltage-gated potassium channel subunit beta-2 (Rattus norvegicus) (UniProt P62483); assay: KvBeta positive modulators, primary screen, biochemical, NADPH fluorescence (AID 623;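 active = NADPH fluorescence slope more negative than the mean of all samples by about 3 SD, 99.7% confidence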;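 also: fluorescence intensity change per second fitted from 20 to 320 s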); conditions: Recombinant KvBeta, NADPH fluorescence decrease slope, 10 min; at 10 µM; stronger effect = lower value
[6] = target: Alpha-2C adrenergic receptor (Homo sapiens) (UniProt P18825); assay: modulators of alpha2C/GIRK thallium flux, primary screen, cell-based, HEK293 alpha2C/GIRK1/2 (AID 624;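 active = fluorescence slope after compound addition differing from the mean of all screened samples at 99.7% confidence, in either direction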;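 also: slope of fluorescence ratio to pre-addition baseline per second over 15 to 24 s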); conditions: thallium flux BTC fluorescence, at 10 µM, actives lie on both sides
Chain of Alpha-2C adrenergic receptor (Homo sapiens) (P18825 whole entry, looked up): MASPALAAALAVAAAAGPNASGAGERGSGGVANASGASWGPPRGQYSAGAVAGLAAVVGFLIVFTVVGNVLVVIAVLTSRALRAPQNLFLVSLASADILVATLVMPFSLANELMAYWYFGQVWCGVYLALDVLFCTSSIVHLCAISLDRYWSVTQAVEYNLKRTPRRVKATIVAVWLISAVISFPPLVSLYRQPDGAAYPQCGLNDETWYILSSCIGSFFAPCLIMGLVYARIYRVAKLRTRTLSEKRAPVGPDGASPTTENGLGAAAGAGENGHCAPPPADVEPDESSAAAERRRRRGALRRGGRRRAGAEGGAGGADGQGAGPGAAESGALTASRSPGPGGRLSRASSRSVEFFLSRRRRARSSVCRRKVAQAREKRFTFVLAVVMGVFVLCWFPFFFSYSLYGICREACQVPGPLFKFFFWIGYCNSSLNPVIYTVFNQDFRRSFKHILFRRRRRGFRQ

[7] = inhibitors of Sendai virus-induced IRF3 signaling, primary screen, TLR/RLR signaling modifier project, cell-based, Sendai virus stimulus, luciferase, 10K MLSCN set (AID 602276); conditions: HEK293 RL24 IRF3 luciferase reporter, at 10 µM, stronger effect = higher value;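 also: firefly luciferase from ISG56 promoter only with Renilla not read in this screen; 0% = Sendai virus plus DMSO and 100% = medium plus DMSO without virus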
[8] = inhibitors of poly I:C-induced TLR3 signaling, primary screen, cell-based, poly I:C stimulus, luciferase, 10K MLSCN set (AID 602277;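 active = inhibition of the reporter signal at or above 50%; inactive = inhibition below 50%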); conditions: HEK293-TLR3 RL24 IRF3 luciferase reporter, at 10 µM, stronger effect = higher value

CCC(CC)n1[nH]c(=O)c2c(C)cc(C)nc21
cell count [1]: 368 | inhibition [1]: 0.2% (inactive) | inhibition of aggregation [2]: 0.4% (inactive) | nuclei count [2]: 106% | inhibition [3]: 13.4% (inactive) | nuclei count [3]: 106% | fluorescence slope [4]: -0.299 (inactive) | NADPH fluorescence slope [5]: -6.9e-05 (inactive) | slope [6]: 0.00499 (inactive) | inhibition [7]: 6.59% (inactive) | inhibition [8]: 13.6% (inactive)

O=C(c1ccccc1Cl)N1CCc2ccccc2C1
cell count [1]: 645 | inhibition [1]: -4.9% (inactive) | inhibition of aggregation [2]: 17.3% (inactive) | nuclei count [2]: 97.3% | inhibition [3]: -68.8% (inactive) | nuclei count [3]: 112% | fluorescence slope [4]: -0.478 (inactive) | NADPH fluorescence slope [5]: -0.000194 (inactive) | slope [6]: 0.00482 (inactive) | inhibition [7]: -6.82% (inactive) | inhibition [8]: -17% (inactive)

C=CCn1c(SCC(=O)C(C)(C)C)nnc1-c1ccccn1
cell count [1]: 583 | inhibition [1]: -3.4% (inactive) | inhibition of aggregation [2]: 16.4% (inactive) | nuclei count [2]: 83.3% | inhibition [3]: 9.2% (inactive) | nuclei count [3]: 90.9% | fluorescence slope [4]: -0.291 (inactive) | NADPH fluorescence slope [5]: -5.6e-05 (inactive) | slope [6]: 0.00526 (inactive) | inhibition [7]: 12.5% (inactive) | inhibition [8]: 18.5% (inactive)

Cn1c2c(c(=O)n(C)c1=O)C(CC(=O)Nc1ccccc1)C(=O)N2 (centres undefined)
cell count [1]: 604 | inhibition [1]: -3.5% (inactive) | inhibition of aggregation [2]: -2.9% (inactive) | nuclei count [2]: 72% | inhibition [3]: -81.2% (inactive) | nuclei count [3]: 152% | fluorescence slope [4]: -0.597 (inactive) | NADPH fluorescence slope [5]: -3.5e-05 (inactive) | slope [6]: 0.00726 (inactive) | inhibition [7]: 10.9% (inactive) | inhibition [8]: 22.4% (inactive)

CC1CCCc2sc3nc(NCc4ccco4)n4ncnc4c3c21 (centres undefined)
cell count [1]: 335 | inhibition [1]: 7.7% (inactive) | inhibition of aggregation [2]: 8.4% (inactive) | nuclei count [2]: 17.7% | inhibition [3]: 5.2% (inactive) | nuclei count [3]: 112% | fluorescence slope [4]: -0.514 (inactive) | NADPH fluorescence slope [5]: -9.2e-06 (inactive) | slope [6]: 0.00555 (inactive) | inhibition [7]: 2.57% (inactive) | inhibition [8]: -0.465% (inactive)

Cc1noc(C)c1COc1cccc(C(=O)Nc2ccc(C#N)cc2)c1
cell count [1]: 422 | inhibition [1]: 0.4% (inactive) | inhibition of aggregation [2]: 3.1% (inactive) | nuclei count [2]: 94.2% | inhibition [3]: -15.6% (inactive) | nuclei count [3]: 106% | fluorescence slope [4]: -0.455 (inactive) | NADPH fluorescence slope [5]: -4.9e-05 (inactive) | slope [6]: 0.00473 (inactive) | inhibition [7]: 2.49% (inactive) | inhibition [8]: -0.298% (inactive)

c1ccc(C(Cc2nc(-c3ccccn3)no2)c2ccccc2)cc1
cell count [1]: 337 | inhibition [1]: -8% (inactive) | inhibition of aggregation [2]: 4% (inactive) | nuclei count [2]: 110% | inhibition [3]: -83.3% (inactive) | nuclei count [3]: 100% | fluorescence slope [4]: -0.449 (inactive) | NADPH fluorescence slope [5]: -6.2e-05 (inactive) | slope [6]: 0.00562 (inactive) | inhibition [7]: 20.3% (inactive) | inhibition [8]: 14.4% (inactive)

Cc1ccc2nc(-c3ccc4c(c3)OCCO4)cc(C(=O)O)c2c1
cell count [1]: 337 | inhibition [1]: -10.3% (inactive) | inhibition of aggregation [2]: -4.5% (inactive) | nuclei count [2]: 111% | inhibition [3]: 30.4% (inactive) | nuclei count [3]: 89.9% | fluorescence slope [4]: -0.299 (inactive) | NADPH fluorescence slope [5]: -4e-05 (inactive) | slope [6]: 0.00454 (inactive) | inhibition [7]: -13.7% (inactive) | inhibition [8]: 98.1% (active)

CC(C)n1c(CN2CCN(C)CC2)nc2c1c(=O)n(C)c(=O)n2C
cell count [1]: 600 | inhibition [1]: -5.3% (inactive) | inhibition of aggregation [2]: 0.5% (inactive) | nuclei count [2]: 103% | inhibition [3]: -24.8% (inactive) | nuclei count [3]: 118% | fluorescence slope [4]: -0.488 (inactive) | NADPH fluorescence slope [5]: -4.5e-05 (inactive) | slope [6]: 0.00573 (inactive) | inhibition [7]: 22.2% (inactive) | inhibition [8]: 22.9% (inactive)

Cc1cc(C)cc(N2C(=O)CC(N3CCOCC3)C2=O)c1 (centres undefined)
cell count [1]: 459 | inhibition [1]: 3% (inactive) | inhibition of aggregation [2]: -4.9% (inactive) | nuclei count [2]: 105% | inhibition [3]: 38.6% (inactive) | nuclei count [3]: 98.8% | fluorescence slope [4]: -0.355 (inactive) | NADPH fluorescence slope [5]: 3e-05 (inactive) | slope [6]: 0.00693 (inactive) | inhibition [7]: 13.8% (inactive) | inhibition [8]: 32.5% (inactive)

CCOc1cccc2cc(C(=O)N3CCN(C/C=C/c4ccccc4)CC3)c(=O)oc12
cell count [1]: 596 | inhibition [1]: -3.6% (inactive) | inhibition of aggregation [2]: -2.4% (inactive) | nuclei count [2]: 103% | inhibition [3]: -80.4% (inactive) | nuclei count [3]: 133% | fluorescence slope [4]: -0.236 (inactive) | NADPH fluorescence slope [5]: -4e-05 (inactive) | slope [6]: 0.00413 (inactive) | inhibition [7]: 1.41% (inactive) | inhibition [8]: -10.8% (inactive)

COc1cccc(-n2nc(C(=O)Nc3ccc4c(c3)OCO4)c3ccccc3c2=O)c1
cell count [1]: 741 | inhibition [1]: 1.6% (inactive) | inhibition of aggregation [2]: -5.9% (inactive) | nuclei count [2]: 98.3% | inhibition [3]: -27% (inactive) | nuclei count [3]: 118% | fluorescence slope [4]: -0.601 (inactive) | NADPH fluorescence slope [5]: -3.9e-05 (inactive) | slope [6]: 0.0101 (inactive) | inhibition [7]: 3.08% (inactive) | inhibition [8]: -20.2% (inactive)

Oc1ccc2cccnc2c1
cell count [1]: 719 | inhibition [1]: -12.9% (inactive) | inhibition of aggregation [2]: -15.8% (inactive) | nuclei count [2]: 100% | inhibition [3]: -44.3% (inactive) | nuclei count [3]: 118% | fluorescence slope [4]: -0.12 (active) | NADPH fluorescence slope [5]: 2.2e-05 (inactive) | slope [6]: 0.00432 (inactive) | inhibition [7]: -2.36% (inactive) | inhibition [8]: 0.747% (inactive)

Nn1c(SCC(=O)NC2CCCCC2)nnc1-c1ccc(Cl)cc1
cell count [1]: 376 | inhibition [1]: 0.7% (inactive) | inhibition of aggregation [2]: -1.9% (inactive) | nuclei count [2]: 106% | inhibition [3]: -114% (inactive) | nuclei count [3]: 108% | fluorescence slope [4]: -0.472 (inactive) | NADPH fluorescence slope [5]: 6.9e-06 (inactive) | slope [6]: 0.00502 (inactive) | inhibition [7]: 14.6% (inactive) | inhibition [8]: 19% (inactive)

c1ccc2c(c1)CC(N1CCCCC1)c1ccccc1N2 (centres undefined)
cell count [1]: 631 | inhibition [1]: -6.3% (inactive) | inhibition of aggregation [2]: 10.2% (inactive) | nuclei count [2]: 107% | inhibition [3]: -26.5% (inactive) | nuclei count [3]: 83.5% | fluorescence slope [4]: -0.41 (inactive) | NADPH fluorescence slope [5]: -0.000142 (inactive) | slope [6]: 0.00466 (inactive) | inhibition [7]: 10.1% (inactive) | inhibition [8]: 24.1% (inactive)

COc1ccccc1N(CC(=O)NCc1ccccn1)S(C)(=O)=O
cell count [1]: 355 | inhibition [1]: -7.9% (inactive) | inhibition of aggregation [2]: 26.7% (inactive) | nuclei count [2]: 83.6% | inhibition [3]: 29.3% (inactive) | nuclei count [3]: 75.4% | fluorescence slope [4]: -0.422 (inactive) | NADPH fluorescence slope [5]: -4.6e-05 (inactive) | slope [6]: 0.00261 (inactive) | inhibition [7]: 7.95% (inactive) | inhibition [8]: 32.3% (inactive)

CCOc1ccc2ccccc2c1C(=O)N1CCN(c2ccccc2)CC1
cell count [1]: 287 | inhibition [1]: -3% (inactive) | inhibition of aggregation [2]: 41.9% (inactive) | nuclei count [2]: 15.6% | inhibition [3]: 44.7% (inactive) | nuclei count [3]: 64.1% | fluorescence slope [4]: -0.423 (inactive) | NADPH fluorescence slope [5]: -1.3e-05 (inactive) | slope [6]: 0.0036 (inactive) | inhibition [7]: 46.4% (inactive) | inhibition [8]: 56.3% (active)

CN(C)CCCN1C(=O)c2oc3ccccc3c(=O)c2C1c1cccs1 (centres undefined)
cell count [1]: 665 | inhibition [1]: -1.2% (inactive) | inhibition of aggregation [2]: -8.2% (inactive) | nuclei count [2]: 107% | inhibition [3]: -25.6% (inactive) | nuclei count [3]: 132% | fluorescence slope [4]: -0.443 (inactive) | NADPH fluorescence slope [5]: 4e-06 (inactive) | slope [6]: 0.00339 (inactive) | inhibition [7]: 7.52% (inactive) | inhibition [8]: 8.07% (inactive)

CC(C)(Oc1ccc(Cl)cc1)C(=O)NCc1ccncc1
cell count [1]: 419 | inhibition [1]: 5.2% (inactive) | inhibition of aggregation [2]: -21% (inactive) | nuclei count [2]: 96.4% | inhibition [3]: -85.3% (inactive) | nuclei count [3]: 113% | fluorescence slope [4]: -0.297 (inactive) | NADPH fluorescence slope [5]: -5.5e-05 (inactive) | slope [6]: 0.00503 (inactive) | inhibition [7]: 11.3% (inactive) | inhibition [8]: 12.2% (inactive)
